Experimental data from the supplement of paper PMC10849652.
Targets with a hit are over-represented here; the source holds about 7,900 in all. About 0.6% of all pairs of compound and target were hits.

Key:
Experiment in all cases: log2 fold change, soluble protein after heating vs DMSO (PISA); higher = thermal stabilisation; K562 cells, 10 uM, 30 min; active = over 0.2 and 3.5 SD of the protein, either way, in both replicates (recomputed)
[1] = compound: CC1=C(SC2=C1C(=N[C@H](C3=NN=C(N32)C)CC(=O)N)C4=CC=C(C=C4)Cl)C
In short: (§1)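 K562 cells at 2×10^6 cells/mL were given 10 μM compound for 30 min. Aliquots then went through 3 min of heating across 48°C-58°C, were pooled, and were extracted in PBS with 0.5% NP-40 at 4°C, and the supernatant after 21,000xg for 90 min was quantified by TMTpro 16plex LC-MS/MS with channel sums equalised. Thermal stability relative to control samples, from duplicates, is given as log2 fold change.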

[2] = compound: Cc1sc2c(c1C)C(c1ccc(Cl)cc1)=N[C@@H](CC(=O)OC(C)(C)C)c1nnc(C)n1-2
In short: as §1

[3] = compound: c1ccc([C@@H]2C[C@H]2NC2CCNCC2)cc1
In short: as §1

[4] = compound: C1=CC=C(C=C1)[C@H](COC2=CC3=C(C=C2)NC(=O)N3)NC(=O)C4=CC=CN(C4=O)CC5=CC(=C(C=C5)F)F
In short: as §1

[5] = compound: CC1=C2C(=CC=C1)N=C(N(C2=O)C3=CC=CC=C3C)CN4C=NC5=C(N=CN=C54)N
In short: as §1

Measured: log2 fold change

RBM6 (UniProt P78332)
inactive: [1] -0.075 | [2] 0.012 | [3] 0.076

RDH11 (UniProt Q8TC12)
UniProt Q8TC12, sequence (Q8TC12 whole entry, looked up): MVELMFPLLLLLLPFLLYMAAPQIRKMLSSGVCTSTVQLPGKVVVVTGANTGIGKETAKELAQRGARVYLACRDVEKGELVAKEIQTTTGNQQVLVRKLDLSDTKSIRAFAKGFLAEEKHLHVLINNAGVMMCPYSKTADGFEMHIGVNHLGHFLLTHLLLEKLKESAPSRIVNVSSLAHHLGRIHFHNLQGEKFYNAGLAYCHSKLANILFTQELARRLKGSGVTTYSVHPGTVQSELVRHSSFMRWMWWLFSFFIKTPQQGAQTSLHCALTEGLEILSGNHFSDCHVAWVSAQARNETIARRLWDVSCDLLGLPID
inactive: [4] 0.258 | [1] 0.06 | [5] 0.266 | [2] 0.115 | [3] -0.058

RICTOR isoform 3 (UniProt Q6R327)
inactive: [2] 0.043

RNF14 (UniProt Q9UBS8)
UniProt Q9UBS8, sequence (Q9UBS8 whole entry, looked up): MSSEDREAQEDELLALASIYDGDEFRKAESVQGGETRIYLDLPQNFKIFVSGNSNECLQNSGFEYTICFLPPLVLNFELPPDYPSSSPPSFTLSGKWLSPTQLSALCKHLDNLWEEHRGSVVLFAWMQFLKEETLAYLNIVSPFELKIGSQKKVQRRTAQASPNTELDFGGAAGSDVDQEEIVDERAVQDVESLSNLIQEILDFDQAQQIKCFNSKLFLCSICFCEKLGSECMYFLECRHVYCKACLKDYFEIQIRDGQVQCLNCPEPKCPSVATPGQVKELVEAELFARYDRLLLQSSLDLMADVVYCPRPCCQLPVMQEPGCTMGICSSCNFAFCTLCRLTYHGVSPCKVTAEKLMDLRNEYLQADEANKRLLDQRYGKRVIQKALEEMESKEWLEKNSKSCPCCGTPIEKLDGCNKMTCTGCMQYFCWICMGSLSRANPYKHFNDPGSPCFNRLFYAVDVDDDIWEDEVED
inactive: [4] -0.031 | [1] -0.005 | [5] -0.048 | [2] -0.013 | [3] 0.03

SERINC1 (UniProt Q9NRX5)
UniProt Q9NRX5, sequence (Q9NRX5 whole entry, looked up): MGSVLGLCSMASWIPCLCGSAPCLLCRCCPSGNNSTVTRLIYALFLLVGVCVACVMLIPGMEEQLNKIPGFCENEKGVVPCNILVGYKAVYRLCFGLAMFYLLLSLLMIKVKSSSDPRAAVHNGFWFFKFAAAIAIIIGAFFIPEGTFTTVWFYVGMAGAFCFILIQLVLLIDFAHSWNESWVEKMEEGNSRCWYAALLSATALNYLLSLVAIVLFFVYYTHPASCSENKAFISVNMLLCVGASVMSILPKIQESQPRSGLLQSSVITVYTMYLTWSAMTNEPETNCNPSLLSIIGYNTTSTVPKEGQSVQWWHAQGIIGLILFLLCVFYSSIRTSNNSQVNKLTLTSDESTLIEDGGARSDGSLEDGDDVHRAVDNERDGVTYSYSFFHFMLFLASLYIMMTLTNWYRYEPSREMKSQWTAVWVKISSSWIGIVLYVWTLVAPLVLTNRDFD
inactive: [4] 0.021 | [5] 0.027 | [2] -0.08

RPS3 (UniProt E9PJN9)
inactive: [2] 0.141

RNF26 (UniProt Q9BY78)
inactive: [4] 0.005 | [5] -0.104

SAP30 (UniProt O75446)
UniProt O75446, sequence (O75446 whole entry, looked up): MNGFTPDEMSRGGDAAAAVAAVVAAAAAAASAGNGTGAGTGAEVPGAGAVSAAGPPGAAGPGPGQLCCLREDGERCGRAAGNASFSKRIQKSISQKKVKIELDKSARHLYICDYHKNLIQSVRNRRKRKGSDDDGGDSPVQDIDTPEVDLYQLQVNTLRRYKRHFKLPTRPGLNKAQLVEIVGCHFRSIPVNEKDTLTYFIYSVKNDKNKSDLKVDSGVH
inactive: [1] -0.006 | [5] -0.002 | [3] -0.032

SDCBP isoform 2 (UniProt O00560)
UniProt O00560, sequence (O00560 whole entry, looked up): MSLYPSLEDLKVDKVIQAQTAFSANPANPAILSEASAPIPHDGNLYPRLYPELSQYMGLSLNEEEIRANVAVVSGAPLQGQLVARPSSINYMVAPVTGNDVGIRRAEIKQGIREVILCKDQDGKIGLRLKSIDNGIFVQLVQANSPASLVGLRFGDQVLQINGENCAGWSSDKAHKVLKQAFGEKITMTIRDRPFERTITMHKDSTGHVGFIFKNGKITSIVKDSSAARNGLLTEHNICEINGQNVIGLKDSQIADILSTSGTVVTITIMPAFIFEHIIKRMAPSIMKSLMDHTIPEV
inactive: [4] -0.08 | [2] 0.169

SLC19A1 (UniProt P41440)
UniProt P41440, sequence (P41440 whole entry, looked up): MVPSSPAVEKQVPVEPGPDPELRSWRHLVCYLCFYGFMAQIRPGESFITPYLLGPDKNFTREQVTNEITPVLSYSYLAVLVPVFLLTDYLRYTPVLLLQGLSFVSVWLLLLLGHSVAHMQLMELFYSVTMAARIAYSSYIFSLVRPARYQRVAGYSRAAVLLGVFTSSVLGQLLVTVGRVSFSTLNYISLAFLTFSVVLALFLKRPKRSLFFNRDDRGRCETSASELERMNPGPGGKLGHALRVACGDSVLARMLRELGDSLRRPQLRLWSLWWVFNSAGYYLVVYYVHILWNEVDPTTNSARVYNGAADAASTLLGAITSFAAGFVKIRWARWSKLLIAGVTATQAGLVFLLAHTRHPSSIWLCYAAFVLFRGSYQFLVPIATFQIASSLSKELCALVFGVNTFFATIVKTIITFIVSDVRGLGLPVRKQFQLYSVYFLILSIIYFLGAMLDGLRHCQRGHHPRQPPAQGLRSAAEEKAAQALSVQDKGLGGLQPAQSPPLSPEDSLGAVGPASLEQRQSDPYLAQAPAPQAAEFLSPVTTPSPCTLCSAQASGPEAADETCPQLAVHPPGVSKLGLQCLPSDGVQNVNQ
inactive: [4] -0.025 | [1] 0.065 | [5] 0.045 | [2] -0.013 | [3] 0.017

RAF1 isoform 2 (UniProt P04049)
UniProt P04049, sequence (P04049 whole entry, looked up): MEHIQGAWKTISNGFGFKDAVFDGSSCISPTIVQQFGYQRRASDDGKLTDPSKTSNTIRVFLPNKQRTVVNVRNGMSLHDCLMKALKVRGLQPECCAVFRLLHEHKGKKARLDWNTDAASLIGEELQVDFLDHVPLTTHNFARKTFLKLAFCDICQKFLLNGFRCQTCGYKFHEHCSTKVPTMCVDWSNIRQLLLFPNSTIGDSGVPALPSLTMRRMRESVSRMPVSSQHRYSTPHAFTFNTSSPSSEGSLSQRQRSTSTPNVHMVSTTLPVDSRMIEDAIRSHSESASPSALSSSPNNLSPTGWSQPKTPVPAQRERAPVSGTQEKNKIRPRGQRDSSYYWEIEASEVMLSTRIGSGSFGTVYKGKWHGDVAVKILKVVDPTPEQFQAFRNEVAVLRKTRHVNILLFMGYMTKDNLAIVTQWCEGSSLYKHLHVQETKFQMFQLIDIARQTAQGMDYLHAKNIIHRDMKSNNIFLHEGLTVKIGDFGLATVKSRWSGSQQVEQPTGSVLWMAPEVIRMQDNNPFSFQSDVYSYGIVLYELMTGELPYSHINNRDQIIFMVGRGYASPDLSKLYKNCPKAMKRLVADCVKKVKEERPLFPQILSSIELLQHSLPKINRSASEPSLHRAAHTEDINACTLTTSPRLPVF
inactive: [4] -0.08 | [1] 0.201 | [5] 0.222 | [2] -0.07 | [3] -0.105

SHROOM2 (UniProt Q13796)
UniProt Q13796, sequence (Q13796 whole entry, looked up): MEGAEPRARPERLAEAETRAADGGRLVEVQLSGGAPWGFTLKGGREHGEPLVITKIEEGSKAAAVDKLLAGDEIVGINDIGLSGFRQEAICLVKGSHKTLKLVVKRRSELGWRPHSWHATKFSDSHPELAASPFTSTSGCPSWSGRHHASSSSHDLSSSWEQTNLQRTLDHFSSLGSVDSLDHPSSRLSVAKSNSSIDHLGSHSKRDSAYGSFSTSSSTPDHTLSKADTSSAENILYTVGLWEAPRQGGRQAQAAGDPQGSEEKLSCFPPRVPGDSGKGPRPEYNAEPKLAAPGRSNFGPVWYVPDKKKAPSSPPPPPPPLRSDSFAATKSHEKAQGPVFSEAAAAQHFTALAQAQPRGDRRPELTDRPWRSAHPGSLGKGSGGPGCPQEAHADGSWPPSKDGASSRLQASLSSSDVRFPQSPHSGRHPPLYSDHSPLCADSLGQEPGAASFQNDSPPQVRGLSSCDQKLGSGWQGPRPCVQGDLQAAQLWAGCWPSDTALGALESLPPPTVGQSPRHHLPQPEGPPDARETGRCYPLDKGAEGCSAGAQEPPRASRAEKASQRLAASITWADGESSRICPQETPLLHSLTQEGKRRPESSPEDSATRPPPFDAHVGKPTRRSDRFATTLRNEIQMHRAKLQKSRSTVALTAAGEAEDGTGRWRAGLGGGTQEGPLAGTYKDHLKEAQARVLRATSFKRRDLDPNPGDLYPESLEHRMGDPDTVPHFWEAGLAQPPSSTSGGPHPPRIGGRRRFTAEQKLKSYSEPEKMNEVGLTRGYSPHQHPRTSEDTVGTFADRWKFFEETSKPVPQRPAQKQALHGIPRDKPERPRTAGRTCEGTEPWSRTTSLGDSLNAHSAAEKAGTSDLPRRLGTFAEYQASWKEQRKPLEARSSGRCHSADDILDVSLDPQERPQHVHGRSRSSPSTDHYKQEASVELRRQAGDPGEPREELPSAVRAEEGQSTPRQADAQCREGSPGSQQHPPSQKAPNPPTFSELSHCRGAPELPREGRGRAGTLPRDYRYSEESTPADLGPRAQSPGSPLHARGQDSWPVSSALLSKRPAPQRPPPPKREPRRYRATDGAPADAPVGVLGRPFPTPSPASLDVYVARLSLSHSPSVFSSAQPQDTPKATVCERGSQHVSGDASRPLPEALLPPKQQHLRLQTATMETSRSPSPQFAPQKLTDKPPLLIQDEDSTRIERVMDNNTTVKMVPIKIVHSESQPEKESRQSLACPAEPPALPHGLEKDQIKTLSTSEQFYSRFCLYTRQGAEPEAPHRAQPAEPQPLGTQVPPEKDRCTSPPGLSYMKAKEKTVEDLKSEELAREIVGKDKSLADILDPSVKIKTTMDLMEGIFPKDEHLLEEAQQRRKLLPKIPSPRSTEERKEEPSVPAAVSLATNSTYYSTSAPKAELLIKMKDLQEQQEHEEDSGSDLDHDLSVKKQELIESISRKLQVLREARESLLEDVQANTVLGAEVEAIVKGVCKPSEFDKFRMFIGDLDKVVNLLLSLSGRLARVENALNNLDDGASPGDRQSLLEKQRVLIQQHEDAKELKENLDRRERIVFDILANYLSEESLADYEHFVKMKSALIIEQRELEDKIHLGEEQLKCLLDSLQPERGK
inactive: [4] 0.105 | [1] 0.102 | [5] 0.103 | [2] -0.008 | [3] -0.072
